Compound activity from PubChem.
GCN5L2 inh: blocks human GCN5L2 histone acetyltransferase. Q92830. GCN5L2 HAT assay, ThioGlo1 CoA-SH fluorescence. Potency, µM (top dose mostly 58.9 µM), usual class: inhibitors. actives 0.21% (n = 390,000). AID 504327
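Free CoA generated was detected with ThioGlo1 (50uM) fluorescence at Ex340nm/Em540nm, read immediately and after 20 min at room temperature. Enzyme, 20 nM in HEPES pH 7.5 buffer, saw compounds 15 min before adding 75uM H3(1-25) peptide and 70uM acetyl-CoA.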
HP1b chromo inh: blocks HP1-beta chromodomain binding to methylated histone tails. P83916. AlphaScreen HP1-beta / biotin-H3K9me3 peptide binding. Potency, µM (titrated, usually from 114 µM), most hits filed as inhibitors. actives 0.56% (n = 390,000). AID 540317; note: nearly all actives have a fitted effect of over 70% in size
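HP1-beta protein (50 nM final) preincubated 30 min at room temperature with biotinylated H3(1-18)K9me3 peptide (50 nM) in PBS pH 7.4, 0.01% Tween-20, then compound added for 30 min. AlphaScreen streptavidin donor/nickel chelate acceptor beads (10 ug/mL final), 30 min dark, luminescence read.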
JMJD2A Tudor: inhibitors of human JMJD2A Tudor domain | O75164 | AlphaScreen JMJD2A-Tudor / H3K4me3 peptide binding | Potency, µM (titrated, usually from 114 µM), actives largely listed as inhibitors | actives 4.4% (n = 390,000); note: nearly all actives have a fitted effect of over 50% in size
Target sequence (O75164 whole entry, looked up, the tested form may be a part): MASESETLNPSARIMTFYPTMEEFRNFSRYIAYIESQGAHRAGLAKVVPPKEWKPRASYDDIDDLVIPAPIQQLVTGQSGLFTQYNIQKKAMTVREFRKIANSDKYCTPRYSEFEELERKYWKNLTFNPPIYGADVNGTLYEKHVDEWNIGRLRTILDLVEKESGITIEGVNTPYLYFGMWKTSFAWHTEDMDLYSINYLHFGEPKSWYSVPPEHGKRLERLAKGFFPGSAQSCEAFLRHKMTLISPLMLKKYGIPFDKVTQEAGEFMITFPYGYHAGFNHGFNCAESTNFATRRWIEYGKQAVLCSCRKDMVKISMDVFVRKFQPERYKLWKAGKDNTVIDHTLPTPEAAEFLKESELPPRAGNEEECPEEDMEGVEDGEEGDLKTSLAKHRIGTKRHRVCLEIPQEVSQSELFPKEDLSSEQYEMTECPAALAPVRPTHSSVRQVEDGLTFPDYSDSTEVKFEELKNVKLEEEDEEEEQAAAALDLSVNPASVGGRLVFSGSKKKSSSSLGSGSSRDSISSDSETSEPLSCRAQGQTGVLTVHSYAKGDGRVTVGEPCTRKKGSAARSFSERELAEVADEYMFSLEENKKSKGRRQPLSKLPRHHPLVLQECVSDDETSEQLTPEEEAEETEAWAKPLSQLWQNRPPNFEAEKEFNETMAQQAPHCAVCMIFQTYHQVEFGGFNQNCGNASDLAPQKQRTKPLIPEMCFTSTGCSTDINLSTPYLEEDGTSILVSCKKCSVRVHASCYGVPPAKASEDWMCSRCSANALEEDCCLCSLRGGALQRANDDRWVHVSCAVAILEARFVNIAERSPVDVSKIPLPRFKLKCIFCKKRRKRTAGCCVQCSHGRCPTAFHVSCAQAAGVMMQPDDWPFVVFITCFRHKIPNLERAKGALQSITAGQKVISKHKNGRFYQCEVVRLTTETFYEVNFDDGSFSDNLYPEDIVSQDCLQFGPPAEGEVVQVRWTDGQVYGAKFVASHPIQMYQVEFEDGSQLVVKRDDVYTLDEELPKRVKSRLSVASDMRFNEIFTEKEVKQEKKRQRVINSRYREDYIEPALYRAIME
BAZ2B block: inhibitors of human BAZ2B bromodomain; Q9UIF8; AlphaScreen BAZ2B-H3K14Ac peptide displacement; Potency, µM (highest dose often 114 µM), actives largely listed as inhibitors; actives 4.4% (n = 360,000); note: nearly all actives have a fitted effect of over 60% in size
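BAZ2B (50 nM) with biotin-H3(5-23)K14Ac peptide (50 nM) in PBS pH 7.4, 0.01% Tween-20, preformed 30 min, then compound 30 min at room temperature; top concentration 110uM. AlphaScreen streptavidin donor/nickel chelate acceptor beads (10 ug/mL final), 20 min dark, signal read.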
PLK1 PBD inh: PLK1 (human) polo-box domain binding inhibition. actives 2.8% (n = 360,000). Plk1 PBD binding of FITC phosphopeptide, fluorescence polarization. Potency, µM, most hits filed as inhibitors; note: series mostly up to about 57 µM; nearly all actives have a fitted effect of over 65% in size
PI5P4Ka inh: blocks human PI5P4K alpha kinase activity; PI5P4Kalpha enzyme, ADP-Glo luminescence, 60 min; active compounds read low; actives 1.2% (n = 330,000); max response, %; AID 652105; active = max response of -50% or lower; inconclusive = between -30% and -50%; inactive = -30% or higher; note: value at the top dose of about 77 µM
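ADP-Glo luminescence end-point read after a 60 min room-temperature kinase reaction of PI5P4Kalpha plus substrate, initiated with ATP at 5 microM final. Buffer: 0.038 M HEPES pH 7.4, EGTA, 0.1% CHAPS, 5% DMSO.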
Hits are given with their value; [ ] = dose if it differs, or a comment. Rows were chosen to be rich in hits. Some 7% of all compounds tested hit in one or more screens of this group. Unless noted, calls come from the whole dose curve; as a rule, active = well fitted curve in the direction sought with a large enough effect; inconclusive = small, poorly fitted or top-dose-only effect, or another doubt; inactive = no such curve, though single readings can be large; an effect the other way counts as inactive or inconclusive.

Results for CN=c1scc(C)n1/N=C/c1ccc(O)c(O)c1O ?
GCN5L2 inh: inconclusive; HP1b chromo inh: inconclusive; JMJD2A Tudor: 50µM; BAZ2B block: 25µM; PLK1 PBD inh: 6.7µM; PI5P4Ka inh: inconclusive

What do the screens show for `COc1ccc(C)cc1NC(=O)CCn1nc(C)cc1C`?
GCN5L2 inh: inactive; HP1b chromo inh: inactive; JMJD2A Tudor: inconclusive; BAZ2B block: 50µM

What do the screens show for `Cc1cc(/C=C(\C#N)C(=O)O)c(C)n1-c1ccc(Br)cc1`?
GCN5L2 inh: inactive; HP1b chromo inh: inactive; JMJD2A Tudor: inactive[11.4 µM]; BAZ2B block: inconclusive; PLK1 PBD inh: 33.6µM; PI5P4Ka inh: inactive

What do the screens show for `Cc1cc2oc(=O)cc(CN3CCCC3)c2cc1Cl`?
PLK1 PBD inh: inactive; PI5P4Ka inh: inactive

How did CCCCC[C@@H](C)N1C[C@@H](COCc2ccccc2)Oc2cc(N3CCC[C@@H]3COC)ccc2S1(=O)=O do in these assays?
PLK1 PBD inh: inactive; PI5P4Ka inh: inactive

How did Cc1c(C(=O)N2CCOCC2)c(S(=O)(=O)Nc2ccc(C(C)C)cc2)c(C)n1C do in these assays?
GCN5L2 inh: inactive; HP1b chromo inh: inactive; JMJD2A Tudor: inconclusive; BAZ2B block: inactive; PLK1 PBD inh: 26.7µM; PI5P4Ka inh: inactive

How did Cn1cccc1/C=C1\Cc2ccccc2C1=O do in these assays?
GCN5L2 inh: inactive; HP1b chromo inh: inactive; JMJD2A Tudor: inactive; BAZ2B block: inactive; PLK1 PBD inh: inactive; PI5P4Ka inh: inactive

How did COc1ccc(C2/C(=C(\O)c3ccc4c(c3)OCCO4)C(=O)C(=O)N2Cc2cccnc2)cc1 (stereo unspecified) do in these assays?
GCN5L2 inh: inactive; HP1b chromo inh: inactive; JMJD2A Tudor: inactive; BAZ2B block: inactive; PLK1 PBD inh: inactive; PI5P4Ka inh: inactive

What do the screens show for `COc1cc(C2C(C(=O)Nc3ccccc3C)=C(C)Nc3nc(SCc4cc(C)ccc4C)nn32)ccc1O` (stereo unspecified)?
GCN5L2 inh: inactive; HP1b chromo inh: inactive; JMJD2A Tudor: inactive; BAZ2B block: inactive

Results for CN1c2ccc(Cl)cc2C(=O)NC1c1ccc([N+](=O)[O-])s1 (stereo unspecified) ?
GCN5L2 inh: inactive; HP1b chromo inh: inactive; JMJD2A Tudor: inactive; BAZ2B block: inactive; PLK1 PBD inh: inactive; PI5P4Ka inh: inactive

Results for O=C(Oc1ccc(F)cc1)c1cccnc1 ?
GCN5L2 inh: inactive; HP1b chromo inh: inactive; JMJD2A Tudor: inactive; BAZ2B block: inactive; PLK1 PBD inh: inactive; PI5P4Ka inh: inactive

What do the screens show for `COC(=O)[C@@]1(Cc2ccc(OC)cc2)[C@H]2c3cc(C(=O)N4CCCC4)n(Cc4ccc(S(C)(=O)=O)cc4)c3C[C@H]2CN1C(=O)c1ccccc1`?
PLK1 PBD inh: inactive; PI5P4Ka inh: inactive

How did Cc1cc(C)cc(NC(=O)Cn2c(=O)n(C(C)C)c(=O)c3oc4ccccc4c32)c1 do in these assays?
GCN5L2 inh: inactive; HP1b chromo inh: inactive; JMJD2A Tudor: inactive; BAZ2B block: inactive

What do the screens show for `CC(C)(C)NC(=O)C(c1ccc(C(F)(F)F)cc1)n1c(=O)c(-c2ccco2)nc2ccccc21` (stereo unspecified)?
PLK1 PBD inh: inactive; PI5P4Ka inh: -64

Results for O=C1/C(=C/c2ccco2)N=C(N2CCCCC2)N1c1ccccc1 ?
GCN5L2 inh: inactive; HP1b chromo inh: inactive; JMJD2A Tudor: inactive; BAZ2B block: 79µM; PLK1 PBD inh: inactive; PI5P4Ka inh: inactive

How did O=C(O)c1cc(-c2ccc(C(F)(F)F)cc2)nc2n[nH]c(-c3ccccc3)c12 do in these assays?
GCN5L2 inh: inactive; HP1b chromo inh: inactive; JMJD2A Tudor: inactive; BAZ2B block: inactive

Results for Cn1cc(Br)c(-c2cccc(N3C(=O)CCCC3=O)c2)n1 ?
GCN5L2 inh: inconclusive; HP1b chromo inh: inactive; JMJD2A Tudor: inactive; BAZ2B block: inactive; PLK1 PBD inh: inactive; PI5P4Ka inh: inactive

How did Cc1[nH]n(-c2ccccc2)c(=O)c1-c1ccc(Cl)cc1 do in these assays?
GCN5L2 inh: inactive; HP1b chromo inh: inactive; JMJD2A Tudor: 79µM; BAZ2B block: inactive; PLK1 PBD inh: 27µM; PI5P4Ka inh: inactive

How did COC(=O)C#CC(=O)OC do in these assays?
GCN5L2 inh: inactive

Results for O=C(O)[C@H](Cc1ccccc1)NC(=O)C(c1ccccc1)(c1ccccc1)c1ccccc1 ?
GCN5L2 inh: inactive; HP1b chromo inh: inactive; JMJD2A Tudor: inconclusive; BAZ2B block: inactive; PLK1 PBD inh: 27µM; PI5P4Ka inh: inactive

How did O=C1CCc2cc(S(=O)(=O)Nc3ccc4c(c3)CCC4)ccc2N1 do in these assays?
JMJD2A Tudor: inactive

Results for COc1cnc(-c2ccccn2)nc1N(C)c1ccccc1 ?
GCN5L2 inh: inactive; HP1b chromo inh: inactive; JMJD2A Tudor: 25µM; BAZ2B block: 20µM; PLK1 PBD inh: inactive; PI5P4Ka inh: inactive

Results for COc1ccc(C(=O)N(Cc2ccco2)Cc2ccco2)cc1 ?
GCN5L2 inh: inactive; HP1b chromo inh: inactive; JMJD2A Tudor: inactive; BAZ2B block: inactive

How did COc1ccc(OCC(=O)Nc2ccc(N3CCN(Cc4ccccc4F)CC3)cc2)cc1 do in these assays?
GCN5L2 inh: inactive; HP1b chromo inh: inactive; JMJD2A Tudor: inactive; BAZ2B block: inactive; PLK1 PBD inh: inactive; PI5P4Ka inh: inactive

How did COc1cccc(CNc2nc3cc(-c4ccc(F)cc4)sc3c(=O)n2C)c1 do in these assays?
PLK1 PBD inh: inactive; PI5P4Ka inh: inactive

How did CCN(CC(=O)Nc1ccccc1OC)CC(=O)Nc1ccccc1-c1ccccc1 do in these assays?
GCN5L2 inh: inactive; HP1b chromo inh: inconclusive; JMJD2A Tudor: 2.24µM; BAZ2B block: 28.2µM; PLK1 PBD inh: inactive; PI5P4Ka inh: inactive

What do the screens show for `O=C1NC[C@@H](CCCCN2CCN(CCC3CCCCC3)C(=O)C2=O)N(CC2CCCCC2)C1=O`?
PLK1 PBD inh: inactive; PI5P4Ka inh: inactive

What do the screens show for `CSc1ccc(CCNC(=O)C(C)n2nc(C)c3sc4ccccc4c3c2=O)cc1` (stereo unspecified)?
GCN5L2 inh: inactive; HP1b chromo inh: inactive; JMJD2A Tudor: inactive; BAZ2B block: inconclusive

What do the screens show for `COC(=O)C1(C(=O)OC)C2C(=O)C3C(C21)C3(C(=O)OC(C)(C)C)C(=O)OC(C)(C)C` (stereo unspecified)?
PLK1 PBD inh: inactive; PI5P4Ka inh: inactive

What do the screens show for `COc1ccc(CCN2C(=O)c3cccnc3C2=O)cc1OC`?
GCN5L2 inh: inactive; HP1b chromo inh: inactive; JMJD2A Tudor: inactive; BAZ2B block: 79µM; PLK1 PBD inh: inactive; PI5P4Ka inh: inactive

Results for N=C1/C(=C\c2ccc(OC(=O)c3ccc(F)cc3)cc2)C(=O)N=C2SC(N3CCOCC3)=NN12 ?
GCN5L2 inh: inactive; HP1b chromo inh: inactive; JMJD2A Tudor: inactive; BAZ2B block: 45µM; PLK1 PBD inh: inconclusive; PI5P4Ka inh: inactive

What do the screens show for `Cn1ncc(N=Cc2c(O)ccc3ccccc23)c1C(=O)Nc1cccc(Cl)c1`?
GCN5L2 inh: inactive; HP1b chromo inh: inactive; JMJD2A Tudor: inconclusive; BAZ2B block: 50.1µM; PLK1 PBD inh: inactive; PI5P4Ka inh: inactive

Results for CCCCn1c(N)c(N(CC(C)C)C(=O)C2=COCCO2)c(=O)[nH]c1=O ?
GCN5L2 inh: inactive; HP1b chromo inh: inactive; JMJD2A Tudor: inactive; BAZ2B block: inactive; PLK1 PBD inh: inactive; PI5P4Ka inh: inactive

What do the screens show for `CCC(C)NCCCOc1ccc(Cl)cc1C(C)(C)C` (stereo unspecified)?
GCN5L2 inh: inactive; HP1b chromo inh: inconclusive; JMJD2A Tudor: 3.2µM; BAZ2B block: 50µM; PLK1 PBD inh: inactive; PI5P4Ka inh: inactive
